Reference: PubChem BioAssay (EPA / NIEHS)
Inconclusive results are not listed. The source made the active and inactive calls. Rule for the calls: active = hit-call score of the fitted dose curve at least 0.9, where 1 is the maximum; inconclusive = response in the unintended direction; inactive = score below 0.9.

Read-out: Cytochrome P450 3A4 (Homo sapiens) (UniProt P08684)
Assay: CLD_CYP3A4_6hr: CellzDirect (CLD) Gene Expression Assay for xenobiotic metabolism (CYP3A4) at 6 hours (AID 2283680)
Experimental: CLD_6hr is a cell-based, multiplexed-readout assay that uses hepatocyte, a human liver primary cell, with measurements taken at 6 hours after chemical dosing in a 96-well plate.CLD_CYP3A4_6hr is one of 16 assay component(s) measured or calculated from the CLD_6hr assay. It is designed to make measurements of mRNA induction, a form of inducible reporter, as detected with chemiluminescence signals by Quantitative Nuclease Protection Assay (qNPA) technology.Data from the assay component CLD_CYP3A4_6hr was analyzed at the endpoint, CLD_CYP3A4_6hr, in the positive analysis fitting direction relative to DMSO as the negative control and baseline of activity. Using a type of inducible reporter, gain-of-signal activity can be used to understand changes in the reporter gene as they relate to the gene CYP3A4. Furthermore, this assay endpoint can be referred to as a primary readout. To generalize the intended target to other relatable targets, this assay endpoint is annotated to the cyp intended target family, where subfamily is xenobiotic metabolism.
Human hepatocyte cultures were treated daily for two consecutive days with fresh dosing solutions containing appropriate concentrations of the 320 ToxCast chemicals (chemical identities were blinded to CellzDirect and other ToxCast collaborators), vehicle control (0.2% DMSO), and positive control inducers as summarized in Table 1. Due to the large number of treatment groups and chemicals examined, the ToxCast chemicals were divided into two groups (spanning two independent cultures of hepatocytes from separate donor preparations (Hu778: ToxCast plates 1 and 2; Hu776: ToxCast plates 3 and 4). Each preparation of human hepatocyte cultures was treated with respective vehicle control, medium only control, set of six positive controls/reference chemicals for the five hepatic receptor pathways, and a subset of eight of the ToxCast chemicals (indoxacarb, pyrithiobac-sodium, norflurazon, cyhalofop-butyl, methomyl, thiram, acetochlor, and propiconazole). These replicate data, coupled with internal replicates designed within the blinded ToxCast chemical library, provided additional data to evaluate interindividual differences between hepatocyte preparations and their potential impact on chemical profiles.Cell morphology and integrity were evaluated using phase-contrast microscopy as an indicator of hepatocyte cell health (Tyson & Green, 1987). Cultures for each treatment group (i.e., media, vehicle [0.2% DMSO], positive control inducers [multiple concentrations], and the ToxCast chemicals [multiple concentrations]) were observed and cell morphology was assessed relative to vehicle control cultures at each harvest time point (0, 6, 24, or 48 h). […] Images were evaluated at the conclusion of the study to assess changes in cell integrity and account for the effects of chemical exposure on uncharacteristic changes in concentration-dependent gene expression profiles. The results from these determinations of apparent cytotoxicity were annotated (yes/no) alongside the corresponding qNPA data for reference.At the conclusion of each treatment period, hepatocyte cultures (96-well) were washed with 1 volume of HBSS, lysed by addition of 25 ul ArrayPlate lysis buffer (HTG, Tucson, AZ), and 70 ul/well of Denaturation Oil, denatured by incubation at 95C for 10 min, and frozen at approximately -70C until analysis by nuclease protection assay (qNPA) (Roberts et al., 2007). For qNPA analysis, cell lysates were thawed at 50C for approximately 30 min, qNPA probes were added, and samples were incubated at 95C for 10 min to begin the detection process by denaturing the target RNA, dissociating the duplexes and secondary structure hybridization. At the conclusion of the hybridization period, S1 nuclease reagent was added to each sample to digest all nonprotected nucleotides at 50C for 60-90 min. […]

Cytochrome P450 3A4 (Homo sapiens), sequence (P08684 whole entry, looked up): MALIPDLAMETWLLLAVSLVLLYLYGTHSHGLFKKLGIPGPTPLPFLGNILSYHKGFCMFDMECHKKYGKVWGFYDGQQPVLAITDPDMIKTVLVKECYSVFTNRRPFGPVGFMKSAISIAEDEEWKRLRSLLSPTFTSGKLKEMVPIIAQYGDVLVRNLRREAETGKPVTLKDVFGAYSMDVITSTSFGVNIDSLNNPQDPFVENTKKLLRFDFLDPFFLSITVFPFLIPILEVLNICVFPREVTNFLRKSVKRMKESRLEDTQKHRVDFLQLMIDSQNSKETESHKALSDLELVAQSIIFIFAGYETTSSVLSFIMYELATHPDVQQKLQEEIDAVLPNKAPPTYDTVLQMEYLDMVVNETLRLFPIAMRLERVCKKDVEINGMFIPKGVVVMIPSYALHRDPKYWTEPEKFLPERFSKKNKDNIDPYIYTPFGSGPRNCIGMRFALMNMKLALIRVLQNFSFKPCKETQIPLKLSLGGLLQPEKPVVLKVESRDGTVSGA

Structure (SMILES) | outcome | AC50
CCOC(=O)C(Cl)Cc1cc(-n2nc(C)n(C(F)F)c2=O)c(F)cc1Cl (stereo not drawn) | inactive | 
CCOc1cc(Oc2ccc(C(F)(F)F)cc2Cl)ccc1[N+](=O)[O-] |  | 5.4 µM (active)
C=CCC1=C(C)C(OC(=O)C2C(C=C(C)C)C2(C)C)CC1=O (stereo not drawn) | inactive | 
CNC(=S)S | inactive | 
COP(N)(=O)SC (stereo not drawn) | inactive | 
C=CC1(C)OC(=O)N(c2cc(Cl)cc(Cl)c2)C1=O (stereo not drawn) | inactive | 
Cc1c(F)c(F)c(COC(=O)C2C(/C=C(\Cl)C(F)(F)F)C2(C)C)c(F)c1F (stereo not drawn) | inactive | 
COC(=O)C(C)Oc1ccc(Oc2ccc(Cl)cc2Cl)cc1 (stereo not drawn) | inactive | 
CCc1nn(C)c(C(=O)NCc2ccc(C(C)(C)C)cc2)c1Cl | inactive | 
CON(C)C(=O)Nc1ccc(Cl)c(Cl)c1 | inactive | 
COC(=O)C=C(C)OP(=O)(OC)OC | inactive | 
CCCC1COC(Cn2cncn2)(c2ccc(Cl)cc2Cl)O1 (stereo not drawn) | inactive | 
COC(=O)N(OC)c1ccccc1COc1ccn(-c2ccc(Cl)cc2)n1 | inactive | 
CCCCOC(=O)c1ccccc1C(=O)OCCCC | inactive | 
CCCN(CCC)c1c([N+](=O)[O-])cc(S(N)(=O)=O)cc1[N+](=O)[O-] | inactive | 
CCCCNC(=O)OCC#CI |  | 1.89 µM (active)
C#CCOS(=O)OC1CCCCC1Oc1ccc(C(C)(C)C)cc1 (stereo not drawn) |  | 1.89 µM (active)

Structure (SMILES) | outcome | AC50
COc1cnc(OC)n2nc(NS(=O)(=O)c3c(OCC(F)F)cccc3C(F)(F)F)nc12 |  | 8.34 µM (active)
COc1nc(C)nc(NC(=O)NS(=O)(=O)c2ccccc2Cl)n1 | inactive | 
COP(=S)(OC)Oc1nc(Cl)c(Cl)cc1Cl | inactive | 
Cc1ccc(-c2c(Cl)nc(C#N)n2S(=O)(=O)N(C)C)cc1 |  | 1.89 µM (active)
OC(c1ccc(Cl)cc1)(c1cncnc1)c1ccccc1Cl (stereo not drawn) | inactive | 
CC1=C(C(=O)Nc2ccccc2)SCCO1 | inactive | 
CCOC(=O)CC(SP(=S)(OC)OC)C(=O)OCC (stereo not drawn) | inactive | 
N#CC(CCc1ccc(Cl)cc1)(Cn1cncn1)c1ccccc1 (stereo not drawn) | inactive | 
CC(C)Oc1cc(-n2nc(C(C)(C)C)oc2=O)c(Cl)cc1Cl |  | 1.89 µM (active)
CNC(=O)ON=CC(C)(C)SC | inactive | 
CC(C)C1(C)N=C(c2nc3ccccc3cc2C(=O)O)NC1=O (stereo not drawn) | inactive | 
CCON=C(CC)C1=C(O)CC(c2c(C)cc(C)cc2C)CC1=O (stereo not drawn) | inactive | 
N#Cc1nn(-c2c(Cl)cc(C(F)(F)F)cc2Cl)c(N)c1S(=O)C(F)(F)F (stereo not drawn) | inactive | 
COc1nc(NC(C)C)nc(NC(C)C)n1 | inactive | 
COc1nc(C)nc(NC(=O)NS(=O)(=O)c2ccccc2CCC(F)(F)F)n1 | inactive | 
CCNc1nc(Cl)nc(NC(C)C)n1 |  | 20 µM (active)
